High-throughput results deposited in PubChem by National Center for Advancing Translational Sciences (NCATS).
Vaccinia Venus: vaccinia inhibition (Venus reporter). Potency, µM (top dose mostly 36.5 µM), for inactives: at the highest dose activity change, negative = inhibition, actives largely listed as inhibitors. Vaccinia virus Venus reporter expression, fluorescence. hit rate 0.46% among 330,000; calls by dose curve; tested in A549 cells; note: potency is the fitted concentration of half-maximal effect; nearly all actives have a fitted effect of over 30% in size
Vaccinia mCherry: vaccinia inhibition (mCherry reporter); Potency, µM (top dose mostly 36.5 µM), inactives show top-dose activity change, negative = inhibition, hits mostly inhibitors; Vaccinia virus mCherry reporter infection, fluorescence; hit rate 0.63% among 310,000; calls by dose curve; tested in A549 cells; note: potency is the fitted concentration of half-maximal effect; nearly all actives have a fitted effect of over 35% in size
HCV inh: blocks hepatitis C virus; hit rate 3.4% among 340,000; Huh7.5.1 HCVcc-Cre infection, luciferase reporter, 44 h; Potency, µM (top dose mostly 41.8 µM), inactives show at the highest dose activity change, negative = inhibition, hits mostly inhibitors; note: potency is the fitted concentration of half-maximal effect
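Whole-lifecycle infectious HCVcc-Cre system; cells 1,000/well, compound then virus (~0.5 moi) added 4 h after plating, 44 h culture. Luciferase read 15 sec following 15 min substrate incubation, room temp.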
HCMV inh: blocks human cytomegalovirus replication | HFF cells, HCMV-luciferase reporter, 72 h; stronger effect = lower value | activity change, negative = inhibition, % at 57.5 µM | hit rate 4.5% among 410,000; in the data active = activity change below about -60%; inconclusive = no clear call, values can overlap the other calls; inactive = above about -39%
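Screen run at 2 compound doses on HFFs infected with reporter HCMV, MOI 1 PFU/cell. Luciferase activity from cell lysates at 72 h post infection gave inhibition relative to buffer-only and Salinomycin wells.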
FMDV inh: foot and mouth disease virus antiviral activity. AID 1159524. hit rate 1.2% among 410,000. Potency, µM (top dose mostly 57.9 µM), for inactives: at the top dose activity change, negative = inhibition, actives largely listed as inhibitors. FMDV antiviral cell-based qHTS; calls by dose curve; tested in HEK293T cells; note: read-out not given here; potency is the fitted concentration of half-maximal effect; nearly all actives have a fitted effect of over 45% in size
Giardia FBPA inh: inhibitors of Giardia lamblia fructose-1,6-bisphosphate aldolase; purified Giardia FBPA; Potency, µM (highest dose often 59.6 µM), without a hit: at the highest dose activity, negative = inhibition, most hits filed as inhibitors; hit rate 0.71% among 290,000; AID 2451; note: potency is the fitted concentration of half-maximal effect; nearly all actives have a fitted effect of over 55% in size
Target sequence (A8B2U2 whole entry, looked up): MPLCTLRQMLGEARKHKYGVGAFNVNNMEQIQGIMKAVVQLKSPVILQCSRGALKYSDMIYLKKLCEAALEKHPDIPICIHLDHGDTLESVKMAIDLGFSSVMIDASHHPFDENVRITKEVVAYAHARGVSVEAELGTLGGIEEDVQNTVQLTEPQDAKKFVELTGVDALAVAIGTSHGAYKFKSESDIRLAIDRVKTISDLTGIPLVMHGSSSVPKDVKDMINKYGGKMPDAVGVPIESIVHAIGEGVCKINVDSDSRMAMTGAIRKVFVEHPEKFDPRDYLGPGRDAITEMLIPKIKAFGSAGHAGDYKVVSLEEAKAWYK
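Giardia FBPA (40 nM reagent) was preincubated 10 min at RT with compound (up to 57.5 uM final), then substrate plus GAPDH/TPI/NAD/arsenate coupling system with diaphorase/resazurin was added; resorufin fluorescence (525/598 nm) was read after 20 min.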
* hit, by the source's call; [ ] = dose if it differs, or a comment. Only some compounds are listed: those with a hit (about 7.5% of all), similar ones and a draw of the others. Unless noted, calls come from the whole dose curve; as a rule, active = well fitted curve in the direction sought with a large enough effect; inconclusive = small, poorly fitted or top-dose-only effect, or another doubt; inactive = no such curve, though single readings can be large; an effect the other way counts as inactive or inconclusive. % is set by controls: 0 for no effect and ±100 for the full control effect.

Oc1ccc(-c2csc(-c3cccnc3)n2)cc1O was read as Vaccinia Venus -14%, Vaccinia mCherry inconclusive, HCV inh -17%, HCMV inh 94, FMDV inh 26% and Giardia FBPA inh -14%.
`CCOc1ccccc1N(CC(=O)O)S(=O)(=O)c1ccccc1` gave Vaccinia Venus -1%, Vaccinia mCherry -12%, HCV inh 8%, HCMV inh 23, FMDV inh -2% and Giardia FBPA inh 9%.
For Cc1ccc(-n2nc(CO)c(C(=O)NCC(c3ccccc3)c3ccccc3)n2)cc1 the results were Vaccinia Venus -11%, Vaccinia mCherry -13%, HCMV inh 39 and FMDV inh -15%.
For CN(C)CCN1C(=O)c2cccc3cc([N+](=O)[O-])cc(c23)C1=O the results were Vaccinia Venus inconclusive, Vaccinia mCherry 1.1µM*, HCV inh inconclusive, HCMV inh -98* and FMDV inh -22%.
For O=C(Nc1ncc(Cc2ccccc2Cl)s1)c1ccc([N+](=O)[O-])cc1 the results were Vaccinia Venus -3%, Vaccinia mCherry -6%, HCV inh inconclusive, HCMV inh -18, FMDV inh inconclusive and Giardia FBPA inh -10%.
C[C@H](CO)N1C[C@H](C)[C@@H](CN(C)C(=O)Nc2ccc(C(F)(F)F)cc2)Oc2ccc(NC(=O)CCC(F)(F)F)cc2C1=O was read as Vaccinia Venus -13%, Vaccinia mCherry inactive, HCV inh -32%, HCMV inh 4 and FMDV inh -8%.
For CC1/C(=N/O)CC(c2ccccc2)NC1c1ccccc1 (stereo not drawn) the results were Vaccinia Venus -8%, Vaccinia mCherry -9%, HCV inh -3%, HCMV inh -28, FMDV inh -25% and Giardia FBPA inh 13%.
CC(=O)Nc1ccc(NC(=O)c2nc(S(=O)(=O)Cc3ccc(F)cc3)ncc2Cl)cc1 was read as Vaccinia Venus -6%, Vaccinia mCherry -23%, HCMV inh -100* and FMDV inh 32µM*.
`O=C(NCC(c1ccco1)N1CCc2ccccc2C1)C(=O)Nc1cc(F)ccc1F` (stereo not drawn) gave Vaccinia Venus -11%, Vaccinia mCherry inactive, HCV inh -13%, HCMV inh 10 and FMDV inh -5%.
Screening CCOc1ccc(NCc2cccn2-c2nnc(N3CCC(C(=O)NCCc4ccc(OCC)c(OCC)c4)CC3)s2)cc1 returned Vaccinia Venus inconclusive, Vaccinia mCherry inconclusive, HCMV inh -80* and FMDV inh inconclusive.
O=C(c1ccc(NS(=O)(=O)/C=C/c2ccccc2)cc1)N1CCCCC1 was read as Vaccinia Venus -25%, Vaccinia mCherry -8%, HCV inh inconclusive, HCMV inh -14 and FMDV inh 17%.
Cc1cc(N)c2cc(NC(=O)Nc3ccc4nc(C)cc(N)c4c3)ccc2n1 was read as HCMV inh -99*.
COc1ccc(C(=O)Nc2cccc(/C(C)=N/NC(=O)c3ccc([N+](=O)[O-])c(C)c3)c2)cc1OC was read as Vaccinia Venus -2%, Vaccinia mCherry -13%, HCV inh 2.8µM*, HCMV inh 40, FMDV inh inconclusive and Giardia FBPA inh -13%.
For Cc1oc(-c2ccc(C(=O)NCc3ccccc3)cc2)nc1CN1CCc2ccccc21 the results were Vaccinia Venus -24%, Vaccinia mCherry -29%, HCMV inh -7 and FMDV inh inconclusive.
`COc1ccc(S(=O)(=O)Nc2cc(OC)cc3cccnc23)cc1` gave Giardia FBPA inh -9%.
C#CCOCCOCCOCCNc1nc(N2CCN(C(=O)CCCCCCCCCCNC(=O)[C@H](CCCCN)n3cc(C[C@@H](C)CC)nn3)CC2)nc(N2CCN(C(=O)CCCCCCCCCCNC(=O)[C@H](CCCN=C(N)N)n3cc(C[C@@H](C)CC)nn3)CC2)n1 was read as Vaccinia Venus 8.9µM*, Vaccinia mCherry inconclusive, HCV inh inconclusive and FMDV inh -41%.
CCOc1ccccc1CNC(=O)c1ccc(N2Cc3ccccc3Oc3ncccc32)s1 was read as Vaccinia Venus -10%, Vaccinia mCherry -16%, HCMV inh 1 and FMDV inh -14%.
